{"source": "PubChem BioAssay (NCATS)", "note": "Results filed as inconclusive are left out. Active and inactive are the calls of the source. The call rests on the fitted dose curve; in most records, active means well fitted inhibition curve with a large enough effect; inconclusive means small, poorly fitted or top-dose-only effect; inactive means no such curve, though single readings can be large or run the other way. Potency means the concentration at half of the fitted maximal effect.", "data": [{"experiment": "qHTS Screen of the MIPE 4.0 Collection Against Ewings Sarcoma (RDES) (AID 1259252); further: nearly all actives have a fitted effect of over 35% in size", "settings": "RD-ES Ewing sarcoma viability, CellTiter-Glo, 48 h; series mostly up to 45.8 µM", "description": "There is a large unmet medical need for treatments for Ewing sarcoma, a pediatric sarcoma. We sought to identify compounds that inhibited Ewing sarcoma cells in vitro with the goal to then test promising drugs in two drug combinations in vitro to look for synergistic drug combinations. Promising combinations would then proceed to additional validation, including in vivo testing.\nUsing the NCATS developed oncology compound library called the Mechanism of Interrogation Plate (MIPE), four Ewing sarcoma cell lines were evaluated (TC32, TC71, RDES, EW8). Compounds, in a 12-point titration series, were incubated with cells for 48 hours and the read out was cell viability (CellTiter-Glo from Promega). These initial experiments were used to select appropriate concentrations of each single agent for subsequent two-drug matrix combinations such that the concentrations in the matrices would span both activity and non-activity.\nCells, in the log phase of growth, were seeded in 5 uL of RPMI plus 5% FBS, […] L-glutamine, 100 U/ml penicillin and 100 ug/ml streptomycin into 1536-well solid-bottom white tissue culture treated Greiner Bio One Plates (789173-F) using a MultiDrop Combi (Thermofisher Scientific) dispenser and a small sterile cassette. One column was media alone to be used as a :\"no cells\" control. The plates were then covered with sterilized stainless steel gasketed lids from Kalypsys. After allowing cells to attach for 4 hours, 23 nL of test compound or control (negative control DMSO and positive control 9.2 uM Bortezomib-final) were added from a 1536-well polypropylene compound source plate to each well using a 1536 head pin tool from Kalypsys. Cells were then incubated for 48 hours at 37C, 95% relative humidity and 5% CO2. After 48 hours, plates were removed from the incubator and 3 uL of CellTiter-Glo (Promega) was added using an Aurora Flying Reagent Dispenser Bioraptor. Plates were incubated at room temperature for 10 minutes prior to reading the luminescence on the Viewlux (PerkinElmer). The relative luciferase units are used to calculate the percent activity using the activity of DMSO in the cells and no cells columns for normalization of no inhibition and full inhibition respectively.", "values": [{"smiles": "O=C(C=Cc1cccc(S(=O)(=O)Nc2ccccc2)c1)NO", "Potency": "2.15 µM (active)"}, {"smiles": "COc1cc2nccc(Oc3ccc(NC(=O)C4(C(=O)Nc5ccc(F)cc5)CC4)cc3)c2cc1OC", "Potency": "1.32 µM (active)"}, {"smiles": "OCCCNc1cc(-c2ccnc(Nc3cccc(Cl)c3)n2)ccn1", "Potency": "0.166 µM (active)"}, {"smiles": "Cc1ccc(-c2ncn(-c3ccc(Nc4nccc(-c5cccc(N6CCOCC6)c5)n4)cc3)n2)cn1", "Potency": "0.0743 µM (active)"}, {"smiles": "CN(c1ncccc1CNc1nc(Nc2ccc3c(c2)CC(=O)N3)ncc1C(F)(F)F)S(C)(=O)=O", "Potency": "11.8 µM (active)"}, {"smiles": "C=CC(=O)Nc1cccc(Oc2nc(Nc3ccc(N4CCN(C)CC4)cc3OC)ncc2Cl)c1", "Potency": "0.0187 µM (active)"}, {"smiles": "CC(C)(O)CCc1ccc(OCc2cc(-c3cccc(OC(F)F)c3)c3ncccc3c2)cc1", "Potency": "inactive"}, {"smiles": "Nc1ncnc2c1c(-c1cnc3[nH]ccc3c1)nn2C1CCCC1", "Potency": "0.469 µM (active)"}, {"smiles": "CN(C)Cc1c(C(=O)NCCOc2ccc(C(=O)NO)cc2)oc2ccccc12", "Potency": "1.05 µM (active)"}, {"smiles": "NC(=O)Nc1cc(-c2cccc(F)c2)sc1C(=O)N[C@H]1CCCNC1", "Potency": "0.935 µM (active)"}, {"smiles": "CC1(C)CC(=O)c2c(C(F)(F)F)nn(-c3ccc(C(N)=O)c(NC4CCC(OC(=O)CN)CC4)c3)c2C1", "note": "(stereo not given)", "Potency": "0.166 µM (active)"}, {"smiles": "Nc1nccc(Oc2ccc(NC(=O)c3c[nH]cc(-c4ccc(F)cc4)c3=O)cc2F)c1Cl", "Potency": "1.66 µM (active)"}, {"smiles": "O=C(c1ccc(Nc2nccc(-c3cc4ccccc4s3)n2)cc1)N1CCC(N2CCCC2)CC1", "Potency": "18.7 µM (active)"}, {"smiles": "Cc1cnc(Nc2ccc(F)cc2Cl)nc1-c1c[nH]c(C(=O)N[C@H](CO)c2cccc(Cl)c2)c1", "Potency": "20.9 µM (active)"}, {"smiles": "Cc1[nH]c2ccccc2c1CCNCc1ccc(C=CC(=O)NO)cc1", "Potency": "0.0935 µM (active)"}, {"smiles": "CC1(C)CCC(c2ccc(Cl)cc2)=C(CN2CCN(c3ccc(C(=O)NS(=O)(=O)c4ccc(N[C@H](CCN5CCOCC5)CSc5ccccc5)c(S(=O)(=O)C(F)(F)F)c4)cc3)CC2)C1", "Potency": "26.4 µM (active)"}, {"smiles": "O=C(O)c1ccc2cc(-c3ccc(O)c(C45CC6CC(CC(C6)C4)C5)c3)ccc2c1", "Potency": "1.32 µM (active)"}, {"smiles": "C1Cc2[nH]nc(-c3nn[nH]n3)c2C1", "Potency": "inactive"}, {"smiles": "COC(=O)C1=C(C)NC(C)=C(C(=O)OCCN2CCN(C(c3ccccc3)c3ccccc3)CC2)C1c1cccc([N+](=O)[O-])c1", "note": "(stereo not given)", "Potency": "inactive"}, {"smiles": "CCOc1ccccc1OCCNC(C)Cc1ccc(OC)c(S(N)(=O)=O)c1", "note": "(stereo not given)", "Potency": "inactive"}, {"smiles": "CC(C)[C@H](C(=O)Nc1ccc(C(=O)NO)cc1)c1ccccc1", "Potency": "0.833 µM (active)"}, {"smiles": "Cn1cc(-c2[nH]c3cc(NC(=O)[C@H](N)C4CCCCC4)cc4c3c2C=NNC4=O)cn1", "Potency": "0.833 µM (active)"}, {"smiles": "O=C(O)CCCc1c[nH]c2ccccc12", "Potency": "inactive"}, {"smiles": "COCCOc1ccc2c(c1)ncn2-c1ccc2cccc(N3CCC(N)CC3)c2n1", "Potency": "18.7 µM (active)"}, {"smiles": "COC(=O)[C@]12CCC(C)(C)C[C@@H]1[C@@H]1C(=O)C=C3[C@@]4(C)C=C(C#N)C(=O)C(C)(C)[C@@H]4CC[C@@]3(C)[C@]1(C)CC2", "Potency": "0.372 µM (active)"}, {"smiles": "CCN1CCN(CC(=O)Nc2ccc(-c3cccc4c(=O)cc(N5CCOCC5)oc34)c3sc4ccccc4c23)CC1", "Potency": "8.33 µM (active)"}, {"smiles": "COc1cc(C)c(Sc2cnc(NC(=O)c3ccc(CNC(C)C(C)C)cc3)s2)cc1C(=O)N1CCN(C(C)=O)CC1", "note": "(stereo not given)", "Potency": "14.8 µM (active)"}, {"smiles": "CNC(=O)c1c(F)cccc1Nc1nc(Nc2cc3c(cc2OC)CCN3C(=O)CN(C)C)nc2[nH]ccc12", "Potency": "20.9 µM (active)"}, {"smiles": "COc1cc2c(Oc3ccc(NC(=O)C4(C(=O)Nc5ccc(F)cc5)CC4)cc3F)ccnc2cc1OCCCN1CCOCC1", "Potency": "16.6 µM (active)"}, {"smiles": "CCCCc1nc2cc(C=CC(=O)NO)ccc2n1CCN(CC)CC", "Potency": "0.187 µM (active)"}, {"smiles": "COc1cc2c(cc1-c1c(C)noc1C)ncc1[nH]c(=O)n([C@H](C)c3ccccn3)c12", "Potency": "6.62 µM (active)"}, {"smiles": "Nc1ccccc1NC(=O)c1ccc(CNc2nccc(-c3cccnc3)n2)cc1", "Potency": "1.32 µM (active)"}, {"smiles": "Nc1nc(NCCNc2ncc(-n3ccnc3)c(-c3ccc(Cl)cc3Cl)n2)ccc1[N+](=O)[O-]", "Potency": "0.833 µM (active)"}, {"smiles": "CCCNC(=O)Nc1ccc(Oc2ncnc3cc(OC)c(OC)cc23)cc1Cl", "Potency": "inactive"}, {"smiles": "Cc1cc(Nc2ncnc3ccc(-c4ccc(CNCCS(C)(=O)=O)o4)cc23)ccc1Oc1ccn2ncnc2c1", "Potency": "18.7 µM (active)"}, {"smiles": "c1nc2nc(Nc3ccc(N4CCOCC4)cc3)nc(NC3CCCCC3)c2[nH]1", "Potency": "14.8 µM (active)"}, {"smiles": "C[C@@H]1COC(Nc2ccc3ncnc(Nc4ccc(OCc5nccs5)c(Cl)c4)c3c2)=N1", "Potency": "2.64 µM (active)"}, {"smiles": "CN(C)CCCN=c1c2ccccc2n(C)c2[nH]c(=O)n(C)c(=O)c12", "Potency": "2.64 µM (active)"}, {"smiles": "COc1cc(OC2CCN(C)CC2)ccc1Nc1ncc2c(n1)n(C1CCCC1)c(=O)n2C", "Potency": "9.35 µM (active)"}, {"smiles": "C=C1C(=CC=C2CCCC3(C)[C@@H]([C@H](C)C=CC=CC(O)(CC)CC)CC[C@@H]23)C[C@@H](O)C[C@@H]1O", "note": "(stereo not given in full)", "Potency": "18.7 µM (active)"}]}]}
